Each compound was assayed on HFF (assay: cell viability relative to DMSO control; higher = less cytotoxic). Settings: 1 µM; 72 h.
Description: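 Single-dose cytotoxicity screen of the MMV Pandemic Response Box at 1 uM on human foreskin fibroblasts (HFF), 72 h at 37 C. Viability measured by MTT (OD 550 nm) and normalised to the DMSO control (% survival).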

SMILES	cell viability [%]
C(=C\c1nc2ccccc2[nH]1)/c1ccc2c(c1)OCO2	63.4
COc1cc(NC(=O)CN2C(=O)NC(c3ccccc3)(c3ccccc3)C2=O)cc(OC)c1	61
CNC(=O)C1O[C@@H](n2cnc3c(NCc4cccc(I)c4)nc(Cl)nc32)[C@H](O)[C@@H]1O (stereo not given in full)	61.2
CC(C)(C)c1ccc(C(Cn2cccc(C(F)(F)F)c2=O)NC2Cc3ccccc3C2)cc1 (stereo not given)	67.8
NNC(=O)c1ccncc1	62.8
FC(F)(F)Oc1ccc(Nc2ccc3cccc(Cl)c3n2)cc1	56.3
Nc1cnn(C2OC(CO)C(O)C2O)c(=O)n1 (stereo not given)	63.5
Nc1nc(Nc2ccc3nc(-c4ccc(F)cc4)cc(N)c3c2)cc(-c2ccccc2)n1	78.1
CCNC(=O)Nc1cc2c(-c3ccnc(C)c3)ccc(CNC(=O)OC)c2cn1	62.7
O=C(O)COc1cccc2c1CC[C@](O)(COC(=O)N(c1ccccc1)c1ccccc1)C2	68.5
CCc1cc(O)c(Oc2ccc(C(N)=O)cc2F)cc1F	67.9
Nc1nc(C(F)(F)F)cc2c1[nH]c(=O)n2Cc1ccccc1	65
COCCn1cnc2c(O)nc(Nc3ccccc3)nc21	61
NC(=O)C(c1ccccc1)(c1ccccc1)[C@H]1CCCN(CCc2ccc3c(c2)CCO3)C1	64
O[C@@](Cn1cnnn1)(c1ccc(F)cc1F)C(F)(F)c1ccc(-c2ccc(OCC(F)(F)F)cc2)cn1	58.9
C=C[C@]1(C)C[C@@H](OC(=O)CS[C@@H]2C[C@H]3CC[C@@H](C2)N3C)[C@]2(C)[C@H](C)CC[C@]3(CCC(=O)[C@H]32)[C@@H](C)[C@@H]1O	72.2
O=C(Nc1nnc(-c2ccc(Cl)cc2)o1)c1ccc(F)cc1	65.9
C[C@H]1[C@@H](c2cccc(C(F)(F)F)c2)OC(=O)N1C(=O)NCc1cncc2ccccc12	70
COc1cc(Cc2cnc(N)nc2N)c2c(c1OC)OC(C1CC1)C=C2 (stereo not given)	74.3
O=c1nc(N2CCN(CC3CCCCC3)CC2)sc2c([N+](=O)[O-])cc(C(F)(F)F)cc12	57.6

SMILES	cell viability [%]
Clc1cccc(-c2nnc(-c3ccccc3)o2)c1	64.1
O=C(Nc1ccc(Cl)c(C(F)(F)F)c1)C(CCCl)C(=O)Nc1ccc(Cl)c(C(F)(F)F)c1	79
Cc1onc(-c2ccccc2Cl)c1C(=O)N[C@@H]1C(=O)N2[C@@H]1SC(C)(C)[C@@H]2C(=O)O	69
OB1OCc2cc(Cl)ccc21	68.1
O=S(=O)(NCB(O)O)c1cc2c(Cl)ccc(Cl)c2s1	68
Cn1c2ccccc2c(=O)c2c(O)cccc21	65.8
O=c1cc(Nc2ccc3ccccc3c2)[nH]c(=O)[nH]1	65.6
COC(=O)Nc1nc2cc([S+]([O-])c3ccccc3)ccc2[nH]1 (stereo not given)	64.6
O=C(c1ccc(F)cc1)N1CCN2C(=O)c3ccccc3C12c1ccccc1 (stereo not given)	63.3
O=[N+]([O-])c1ccc2c(CCc3c[nH]c4ccccc34)c[nH]c2c1	61.9
Nc1nc2c(ncn2/C=C2/CC2(CO)CO)c(=O)[nH]1	63.8
CC[C@@]1(O)C(=O)OCc2c1cc1n(c2=O)Cc2cc3c(CN(C)C)c(O)ccc3nc2-1	50.1
Cc1cccc(CC(=O)N[C@H]2CCOC2=O)c1	77.2
CCCCCc1ccc(C(=O)NCCn2cc(CCCCCc3c[nH]c(N)n3)nn2)cc1	66.1
COc1ccc2sc3c(c2c1)NC(C)CNC3=O (stereo not given)	82.1
Cc1ncc([N+](=O)[O-])n1CC(O)CN1CCOCC1 (stereo not given)	61.1
Nc1cc(-c2nc3ccccc3[nH]2)n[nH]c1=O	67.1
Nc1nc(NC2Cc3ccc(F)cc3C2)nc(N2CCCCC2)n1 (stereo not given)	72.4
CO[C@@]1(NC(=O)Cc2cccs2)C(=O)N2C(C(=O)O)=C(COC(N)=O)CS[C@@H]21	63.7
O=C1c2cccc3cccc(c23)C(=O)N1CC1CO1 (stereo not given)	63.8

— the supplement of paper PMC10941209
